Reference: article PMC5540273 (PLoS ONE, 2017)

tested on: CSNK1E; conditions: concentration: 1 μM, replicates: in singlicate; n = 1
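Note: KINOMEscan kinase panel screen.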

Row | Structure (SMILES) | %Inh [%]
1 | Clc1cc(Nc2ncnc3cc[nH]c23)ccc1OCc1ccccn1 | 4
2 | O=C(Nc1ccccc1F)NC1CCN(c2ccnc(Nc3ccc(F)cc3)n2)C1 (stereo not drawn) [GSK1379722] | 27
3 | Cc1ccc(O)cc1Nc1cc(C(F)(F)F)nc2ccc(-c3ccncc3)cc12 [GW630823] | 0
4 | C[C@@H]1CCN(C(=O)CO)C[C@@H]1N(C)c1ncnc2[nH]ccc12 | 0
5 | Cn1cc(-c2ccc3c(c2)CCN3C(=O)Cc2cccc(C(F)(F)F)c2)c2c(N)ncnc21 [GSK2606414] | 0
6 | Cl.Cn1ccc(-c2cccc(Nc3ccnc4cc(-c5nccs5)ccc34)c2)n1 [GW525701] | 21
7 | CCc1nc(-c2cccc(N(C)S(=O)(=O)c3ccccc3)c2)c(-c2ccnc(Nc3ccc(N4CCN(C(C)=O)CC4)nc3)n2)s1 [GSK1645895] | 55
8 | CN1CCC(n2cnc(-c3ccc(F)cc3)c2-c2ccnc(NC3CCNCC3)n2)CC1 [SB-229482] | 93.4
9 | Nc1nc(-c2cccnc2)c(-c2ccnc3ccccc23)s1 [GW684083] | 71
10 | O=C(CCO)NCCn1ccc2ncnc(Nc3ccc(Oc4cccc(C(F)(F)F)c4)c(Cl)c3)c21 | 0
11 | O=C(NCCCN1CCCC1=O)c1cnc(NCc2cc(Cl)ccc2Cl)nc1NC1CCNCC1 | 87
12 | Fc1ccc(Nc2nccc(-c3c(-c4ccc(Cl)cc4)nn4ncccc34)n2)cc1F [GW829058] | 22
13 | c1ccc(-c2ccc3c(-c4ccnc(Nc5ccc6c(c5)OCCO6)n4)cnn3n2)cc1 [GW818941] | 0
14 | O=C(Nc1ccccc1)Nc1ccc(Oc2ccc3nccn3n2)cc1 | 1
15 | CN1c2ccc(-c3ccc(C(=O)NCCO)cc3)cc2-c2[nH]ncc2S1(=O)=O | 3
16 | CSc1ccc(NC2=C(c3ccccc3Cl)C(=O)NC2=O)cc1 [SB-342411] | 19
17 | CS(=O)(=O)CCNCc1nc(-c2ccc3ncnc(Nc4ccc(OCc5cccc(F)c5)c(Cl)c4)c3c2)cs1.Cl [GW583340] | 45
18 | Cl.c1ccc(Cn2ccc3cc(Nc4ncnc5ccccc45)ccc32)cc1 [GW275568] | 55

Row | Structure (SMILES) | %Inh [%]
19 | Nc1nccc2scc(-c3ccc4c(c3)CCN4C(=O)Cc3cc(F)ccc3F)c12 [GSK2587663] | 62
20 | Fc1cccc(COc2ccc(Nc3ncnc4sc(-c5ccc[nH]5)cc34)cc2Cl)c1 [GW707818] | 8
21 | Clc1ccc(-c2cc(-c3c[nH]nc3-c3ccccn3)ccn2)cc1 [GW681251] | 33
22 | Cc1cc(N2CCC(NS(=O)(=O)c3ccc(F)cc3)CC2)nc(Nc2cccc(C#N)c2)n1.O=C(O)C(F)(F)F [GSK1653537] | 52
23 | Cl.c1ccc(Cn2ncc3cc(Nc4ncnc5ccccc45)ccc32)cc1 [GW273749] | 42
24 | O=c1cc(N2CCOCC2)nc2n(Cc3cccc(Cl)c3)ccn12 [GSK2296823] | 34
25 | COc1ccc(NC(=O)c2ccc(-c3cc(-c4nnc(C)o4)ccc3C)cc2)cc1 [GW595885] | 0
26 | Cc1ccc(NC(=O)c2cccc(C#N)c2)cc1-c1ccc(C(=O)Nc2ccncc2)cc1 [GSK1398463] | 29
27 | FC(F)(F)c1ccc(-c2nn3ncccc3c2-c2ccnc(Nc3cccc(C(F)(F)F)c3)n2)cc1 [GW828205] | 17
28 | CCn1c(-c2ccncc2)nc2cnccc21 [SB-735216] | 0
29 | CC(C)(C)OC(=O)NC1CCCN(c2cc(-c3ccc4c(N)n[nH]c4c3)nc(N)n2)C1 (stereo not drawn) [GSK2286096] | 18
30 | CNc1nccc(-c2c(-c3ccc(F)cc3)ncn2C2CCN(C)CC2)n1 [SB-222903] | 99.5
31 | CS(=O)(=O)CCNCc1ccc(-c2ccc3ncnc(Nc4ccc(OCc5ccccc5)c(Cl)c4)c3c2)o1.Cl [GW574783] | 10
32 | COc1cc2c(Nc3cccc(NC(=O)c4ccccc4)c3)ncnc2cc1OCCCN1CCOCC1 [GSK223810] | 54
33 | COc1ccc(NC(=O)Nc2ccc(C)c(-c3ccc(C(=O)Nc4ccncc4)cc3)c2)cc1 [GSK1398475] | 36
34 | Oc1ccc2ncnc(Nc3ccc(OCc4ccccc4)cc3)c2c1 [GI262866] | 30
35 | Fc1ccc(-c2ncn(CCCNCc3ccccc3)c2-c2ccncc2)cc1 | 98.3
36 | FC(F)(F)c1ccc(-c2cc(-c3c[nH]nc3-c3ccccn3)ccn2)cc1 [GW599550] | 45
